Source: PubChem
In the library only some 7.3% were active in any assay of this set; here they are far more common.
FLuc modulator: firefly luciferase modulation, counter-screen for miR-21 project. purified FLuc, Km substrates, luminescence inhibition. Potency, µM (top dose mostly 57.5 µM), for the others: at the highest dose activity change, negative = inhibition, hits mostly inhibitors. AID 588342. 360,000 tested, 6.9% active. P08659;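 also: plate controls were vehicle for no effect and reference inhibitor for full effect; nearly all actives have a fitted effect of over 55% in size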
Target sequence (P08659 whole entry, looked up): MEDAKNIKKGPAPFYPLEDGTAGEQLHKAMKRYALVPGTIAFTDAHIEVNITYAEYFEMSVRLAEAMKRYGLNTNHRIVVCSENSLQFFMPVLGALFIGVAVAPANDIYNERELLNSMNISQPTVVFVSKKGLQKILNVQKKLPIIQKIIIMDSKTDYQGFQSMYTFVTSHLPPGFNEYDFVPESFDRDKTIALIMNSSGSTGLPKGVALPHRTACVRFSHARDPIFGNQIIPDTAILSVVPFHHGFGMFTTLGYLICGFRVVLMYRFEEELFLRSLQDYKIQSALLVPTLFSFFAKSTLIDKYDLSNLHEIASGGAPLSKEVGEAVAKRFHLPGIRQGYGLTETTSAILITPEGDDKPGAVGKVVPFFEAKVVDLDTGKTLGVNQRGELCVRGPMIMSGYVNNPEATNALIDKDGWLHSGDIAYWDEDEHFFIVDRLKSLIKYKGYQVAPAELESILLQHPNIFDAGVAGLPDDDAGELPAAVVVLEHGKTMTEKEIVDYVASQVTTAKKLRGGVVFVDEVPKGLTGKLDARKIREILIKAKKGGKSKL
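Biochemical qHTS of compounds, final roughly 60 µM downward over six points, against 10 nM purified firefly luciferase using Km concentrations of substrates (10 uM D-luciferin, 10 uM ATP) in Tris acetate pH 7.5 buffer; luminescence output.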
ELG1 genotoxic: inducers of genotoxicity in HEK293T ELG1-luciferase cells | HEK293T ELG1-luciferase reporter, luminescence, 16 h | Potency, µM (highest dose often 46 µM), inactives show at the highest dose activity change, positive = activation, actives largely listed as activators | 330,000 tested, 1.3% active; also: % of control where 0% means no effect; nearly all actives have a fitted effect of over 60% in size
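HEK293T cells expressing luciferase-tagged ELG1 were treated with compound or DMSO for 16 hr at 37°C. Luciferase activity was then read after 30 min with ONE-Glo at room temperature; rising signal flags genetic stress.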
NPC1 prom act: NPC1 promoter activation; Huh7 NPC1 promoter luciferase reporter, 24 h; Potency, µM (highest dose often 9.22 µM), inactives show top-dose activation, hits mostly activators; 320,000 tested, 2.4% active; also: % of control where 0% means no effect; nearly all actives have a fitted effect of over 60% in size
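Huh7 cells stably carrying NPC1 promoter–luciferase, plated in Opti-MEM with 10% FBS for 2 h, were exposed to compound in DMSO for 24 h at 37 °C; luciferase reagent was added for 10 min and luminescence read.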
SMN2 splice enh: increases expression of the SMN2 splice variant; Potency, µM (doses to about 46.1 µM), without a hit: at the top dose activity change, positive = activation, usual class: activators; HEK293 SMN2-luciferase splicing reporter, luminescence, 30-36 h; 210,000 tested, 2.8% active; also: % of control where 0% means no effect; nearly all actives have a fitted effect of over 55% in size
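qHTS luciferase splicing reporter: luminescence rises when SMN2 exon 7 is included in transfected HEK293 cells. Compound exposure lasted 30-36 h at 37C, with 4.5 mM final sodium butyrate as control, followed by a ONE-Glo read.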
p53 reactivation: re-activators of mutant p53 | H1299 p53-A138V BP100-luciferase reporter, luminescence, 24 h | Potency, µM (titrated, usually from 92.2 µM), without a hit: at the top dose activity change, positive = activation, hits mostly activators | 320,000 tested, 0.063% active; also: % of control where 0% means no effect; nearly all actives have a fitted effect of over 45% in size
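H1299 (p53-null), stable ts p53-A138V + BP100-Luc; 1000 cells/well, Opti-MEM/10% FBS; cpd 4 pt, 1:5; 24 h, 37 deg C, 5% CO2; detection reagent 10 min RT; luminescence.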
Rab9 prom act: Rab9 promoter activation; 320,000 tested, 2.8% active; AID 485297; Huh7 Rab9 promoter-luciferase reporter, luminescence, 24 h; Potency, µM (series often up to 9.22 µM), inactives show top-dose activation, negative = inhibition, most hits filed as activators; also: % of control where 0% means no effect; nearly all actives have a fitted effect of over 60% in size
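Steps: seed 1500 Huh7 Rab9-luc cells per well, rest 2 h at 37 °C; add compound in DMSO; incubate 24 h; add luciferase reagent, 10 min ambient; read luminescence.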
Numbers without * were called inactive; ? = inconclusive; · = no result given; [ ] = another dose, or the depositor's remark. Calls follow the shape of the dose curve; as a rule, active = well fitted curve in the direction sought with a large enough effect; inconclusive = small, poorly fitted or top-dose-only effect, or another doubt; inactive = no such curve, though single readings can be large; an effect the other way counts as inactive or inconclusive. Potency is read from the fitted curve at half-maximal effect.

SMILES | FLuc modulator | ELG1 genotoxic | NPC1 prom act | SMN2 splice enh | p53 reactivation | Rab9 prom act
O=NN(Cc1ccc(Cl)cc1)[C@@H](C(=O)O)c1ccccc1 | · | · | · | 1%[9.22 µM] | · | ·
O=C(N/N=C/c1ccccn1)c1ccc(Cl)c(Cl)c1 | ? | 21µM* | 0% | · | ? | 2%
C/C(=N\NC(=O)c1ccc(F)cc1)c1cccc(NC(=O)c2ccco2)c1 | 4.8µM* | 2% | 20% | 3% | 8% | 30%
COc1ccc(C2=Nn3c(nnc3-c3ccncc3)SC2)cc1OC | 1% | 15% | -3% | 10µM* | -16% | -5%
COC(=O)CNC(=S)NC(=O)c1ccc(C(C)(C)C)cc1 | 13µM* | 5% | -1% | 2% | 5% | -2%
CCc1ccc(S(=O)(=O)Nc2ccc(-c3ccc4nncn4n3)cc2)s1 | 1% | 6% | -3% | · | -1% | 0%
O=C(Nc1cccc(-c2cnc3ccccc3n2)c1)c1ccncc1 | ? | 2% | 1% | 4% | -2% | 0%
N#C/C(=C/c1ccc(N2CCCCCC2)o1)c1cccc(F)c1 | 5.4µM* | 5.8µM* | 3.5µM* | 13µM* | -17% | 4µM*
CN(C(=O)CCc1nnc(-c2ccc(-c3ccccc3)cc2)o1)C1CCOCC1 | 17µM* | -7% | 21% | · | -11% | 21%
O=C1CC(c2ccc3c(c2)OCCO3)Oc2ccccc21 (configuration not stated) | 21µM* | ? | 3.2µM* | · | ? | 2.8µM*
Cc1ccc(C(=O)Nc2c(-c3ccccc3)nc3ccccn23)cc1 | -1% | · | · | -17% | · | ·
CCCCOc1ccc(NC(=O)c2cc(F)c(F)cc2Cl)cc1 | 0% | 1% | 0% | -10% | 8% | 19%
Cc1ccc(NC(=O)CNCc2ccccc2)c(Br)c1 | ? | ? | 15% | 3% | 12% | 23%
CCOc1cc(/C=N/Nc2cccc(C(=O)O)c2)ccc1OCC(=O)N1CCCCC1 | 21µM* | ? | 4µM* | 11µM* | 4% | 4.5µM*
[O-]/[N+](=C\c1cccc(Br)c1)c1ccccc1 | 24µM* | 15% | 2% | 27% | -1% | 19%
CCc1ccccc1OCC(=O)Nc1ccc(S(=O)(=O)Nc2nc(C)cc(C)n2)cc1 | ? | · | · | -13% | · | ·
O=C(NCc1cccs1)c1cc2ccccc2o1 | 19µM* | 15% | 23% | 7% | 13% | 4%
COc1ccc2nc(N3CCN(C(=O)c4ccco4)CC3)sc2c1 | 27µM* | · | · | · | · | ·
Cc1ccc(C(=O)Nc2nc(-c3ccccn3)cs2)o1 | 19µM* | 4% | -1% | · | 8% | -1%
CC1=NN(c2ccc(Br)cc2)C(=O)/C1=C/c1cccs1 | 7.6µM* | -3% | 25% | -22% | 17% | 28%
COc1ccc(NC2=C(Cl)C(=O)N(CCc3ccccc3)C2=O)cc1 | 2.7µM* | 8% | 6% | 16µM* | ? | 0%
CCOc1ccc(NC(=O)Nc2cccs2)cc1 | 1.5µM* | 4.6µM* | 0.89µM* | 11µM* | 28% | 1.4µM*
CCCc1ccc(C(=O)/C=C/N(C)C)cc1 | 5.4µM* | 9.2µM* | 1.1µM* | · | 9% | 1.4µM*
O=C(Nc1ccc(Cl)cc1)ON=C1CCCC1 | 17µM* | ? | 16% | -5%[1.84 µM] | ? | 3.5µM*
Cc1ccc(-c2nn(CCC(=O)O)cc2/C=C\C(=O)c2ccc(Br)cc2)cc1 | -15% | -4% | -15% | -39% | -5% | -2%
SMILES | FLuc modulator | ELG1 genotoxic | NPC1 prom act | SMN2 splice enh | p53 reactivation | Rab9 prom act
O=C(c1ccc2oc(CCCc3ccccc3)nc2c1)N1CCCCC1CO (configuration not stated) | 24µM* | ? | 4.5µM* | · | ? | 6.3µM*
COc1ccc(CCNC(=O)CCc2c(C)nc3c(c(C)nn3-c3ccccc3)c2C)c(OC)c1 | 2% | · | · | 4% | · | ·
NC(=O)c1ccccc1N/C=C/C(=O)c1ccccc1 | 0.85µM* | 0.92µM* | 0.56µM* | 7.1µM* | · | 0.56µM*
COc1cc(C)ccc1OCc1cc(C(=O)NC(C)Cn2cncn2)no1 (configuration not stated) | ? | ? | 2.2µM* | · | -5% | 1.6µM*
N#C/C(=C\c1ccc(-c2ccc(C(=O)O)cc2)o1)C(=O)Nc1ccccc1C(=O)O | 13µM* | · | · | -5% | · | ·
Cc1cccc(NC(=S)N/N=C/c2ccc([N+](=O)[O-])s2)c1 | -3% | -11% | -19% | -95% | -11% | -14%
CCc1ccc(/C=C2/SC(=S)N(CCC(=O)NCCCN3CCOCC3)C2=O)cc1 | 5.4µM* | 13% | 10% | · | ? | -7%
Cc1ccc(NC(=O)Nc2cccs2)c(Cl)c1 | 8.5µM* | · | · | 6% | · | ·
C=CCNC(=S)Nc1ccccc1-c1nnc2n1CCCCC2 | 2% | 1% | 2% | · | -7% | -3%
O=C(Nc1cccnc1Cl)c1ccc(Cl)cc1 | ? | ? | ? | · | -3% | ?
C=CCSc1nc2ccccc2c(=O)n1Cc1ccco1 | · | · | · | -12%[9.22 µM] | · | ·
Cc1ccc(NC(=O)CCc2nnc3n(C)c(=O)c4sccc4n23)cc1C | 2% | · | · | -9% | · | ·
COc1ccc2cnoc(=O)c2c1OC | · | · | · | -10% | · | ·
CCOC(=O)c1sc(NC(C)=O)nc1C | 2% | 3% | 0% | 9% | 5% | -9%
CN(C)c1ccc(CNC(=O)C2CCN(c3nnc(-n4cccc4)s3)CC2)cc1 | 0% | · | · | · | · | ·
COc1ccccc1CNC(=O)CCCn1c(=O)c2ccccc2n(Cc2ccc(F)cc2)c1=O | -8% | · | · | -13% | · | ·
Cc1ccc(NC2=CC(=O)C(=O)c3ccccc32)cc1 | 11µM* | -16% | 8% | ? | -36% | 0%
CCOc1ccc2ccccc2c1/C=N\NC(=O)c1ccc([N+](=O)[O-])cc1 | 9.5µM* | 3% | 0% | · | · | -1%
O=C(NCc1ccccc1Cl)c1ccc(-n2cnc3cccnc32)cc1 | -15% | · | · | · | · | ·
O=C(Nc1ccc(S(=O)(=O)N2CCCCC2)cc1)c1ccccc1F | 5% | -9% | -8% | · | -8% | -4%
CCCC(=O)N1c2nc(C(C)C)nn2C2(CCCCC2)[C@@H]2CCCC[C@@H]21 | -8% | · | · | · | · | ·
Cc1nnsc1Sc1ccccc1 | -8% | 4% | 0% | 5% | 1% | -6%
O=C(Nc1ccc(OC(F)(F)F)cc1)c1cccc(-n2cnnn2)c1 | 0% | -1% | -2% | · | -3% | -7%
